Reference: PubChem BioAssay AID504374 (National Center for Advancing Translational Sciences (NCATS), 2011)
The whole screen tested about 1,500 compounds, of which about 100 (6.7%) were called active. Another 7% or so got no clear call; they are omitted. Calls come from the whole dose curve; as a rule, active = well fitted inhibition curve with a large enough effect; inconclusive = small, poorly fitted or top-dose-only effect, or effect the other way; inactive = flat fitted curve, though single readings scatter. What follows is part of a selection rich in actives, with near analogues and random picks from the rest. Where a call stands in place of a potency, no number is given.

molecular target: Runt-related transcription factor 1 (Homo sapiens) + Core-binding factor subunit beta (Homo sapiens) (UniProt Q01196+Q13951); experiment: qHTS Assay for Compounds Blocking the Interaction Between CBF-beta and RUNX1 for the Treatment of Acute Myeloid Leukemia: Hit Validation; conditions: AlphaScreen CBFb-His/RUNX1-biotin binding; series mostly up to 59.8 µM; note: nearly all actives have a fitted effect of over 60% in size
Sequence (Q01196 whole entry, looked up): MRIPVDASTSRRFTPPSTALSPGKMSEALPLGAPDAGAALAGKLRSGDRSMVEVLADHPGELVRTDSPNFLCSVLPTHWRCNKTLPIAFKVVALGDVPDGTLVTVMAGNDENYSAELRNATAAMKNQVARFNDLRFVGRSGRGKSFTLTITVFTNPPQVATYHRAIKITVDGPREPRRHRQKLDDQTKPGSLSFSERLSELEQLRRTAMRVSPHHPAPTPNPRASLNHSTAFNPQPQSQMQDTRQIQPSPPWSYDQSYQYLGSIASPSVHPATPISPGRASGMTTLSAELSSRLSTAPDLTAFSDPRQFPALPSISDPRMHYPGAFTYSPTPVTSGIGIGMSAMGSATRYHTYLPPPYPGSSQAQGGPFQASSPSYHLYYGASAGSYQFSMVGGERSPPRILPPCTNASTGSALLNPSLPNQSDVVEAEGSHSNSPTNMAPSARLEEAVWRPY
Sequence (Q13951 whole entry, looked up): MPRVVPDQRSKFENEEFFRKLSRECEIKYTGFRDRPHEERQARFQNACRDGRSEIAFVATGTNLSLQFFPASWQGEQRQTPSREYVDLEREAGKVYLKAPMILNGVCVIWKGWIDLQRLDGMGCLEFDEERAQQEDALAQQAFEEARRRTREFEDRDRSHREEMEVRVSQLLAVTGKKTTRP
Summary of the method: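 AlphaScreen proximity assay: His-tagged CBF-beta and biotinylated RUNX1 (30 nM each) preincubated 20 min, then compound 15 min, then nickel and streptavidin beads 90 min, all at room temperature; signal read at […]em 440 nm.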
Potency is the fitted concentration of half-maximal effect.

| SMILES | Potency |
| --- | --- |
| COc1ccc(/C=N/NC(=S)Nc2cc(C(F)(F)F)ccc2Cl)cc1 | inactive |
| O=C(O)c1ccccc1C1Nc2ccccc2C(=O)N1CCCN1CCOCC1 (stereo not given) | inactive |
| CC1=CC(=O)CC(C)(C)C1(O)/C=C/C(C)=C/C(=O)O (stereo not given) | inactive |
| Cc1cc2nc(-c3ccccc3)cc(=O)n2[nH]1 | inactive |
| CCOc1ccc(Nc2nc(N)nc(CSC(=S)N3CCOCC3)n2)cc1 | inactive |
| O=C(O)COCC(=O)N1CCN(C2c3ccccc3-c3ccccc32)CC1 | inactive |
| COc1cc(O)c2c(c1)oc(=O)c1c3cc(O)c(O)cc3oc21 | 3.16 µM (active) |
| Oc1ccc2ccccc2c1C=Nc1ccccc1 | inactive |
| Oc1ccc(NC(=S)Nc2ccccc2)cc1 | inactive |
| CCCCC1C2C(=O)N(c3ccc(C)cc3)C(=O)C2ON1c1ccccc1 (stereo not given) | inactive |
| Cc1ccc(-c2nn[nH]n2)cc1Cl | inactive |
| Cc1onc(-c2c(F)cccc2Cl)c1C(=O)N1CCSCC1 | inactive |
| CCN(CC)CCN1C(=O)C(=O)/C(=C(/O)c2ccc3c(c2)CC(C)O3)C1c1ccc(OC)cc1 (stereo not given) | inactive |
| CN=c1scc(-c2ccccc2F)n1/N=C/c1ccc(O)c(O)c1O | 6.87 µM (active) |
| COC(=O)c1ccc(S(=O)(=O)N(C2CCCCC2)C2CCCCC2)n1C | inactive |
| N[C@H](Cc1ccc(O)c(O)c1)C(=O)O | 8.91 µM (active) |
| Cc1ccncc1C(N)=O | inactive |
| COCCCN1CCN(C2Cc3ccccc3Sc3ccc(Cl)cc32)CC1 (stereo not given) | 12.2 µM (active) |
| O=C(O)C1(c2ccccc2)CCN(S(=O)(=O)c2ccc(Cl)s2)CC1 | inactive |
| O=C(CN1CCCc2ccccc21)N1CCc2ccccc21 | inactive |
| CCOC(=O)C1=C(C)NC(C)=C(C(=O)OCC)C1 | inactive |
| c1ccc(-n2ncc3cccnc32)cc1 | inactive |
| Cc1ccc(/C=N/N2CCN(c3ccccn3)CC2)o1 | inactive |
| O=C1CCCN1CCCNC(=S)Nc1ccccc1 | inactive |
| COc1ccccc1NC(=O)Nc1sccc1-c1nc2ccccc2s1 | inactive |
